From PubChem
Sampled rows, rich in hits. Any-hit rate of the full collection: about 2.2%.
APP 5UTR inh – APP translation inhibition; 190,000 tested, 0.82% active; SH-SY5Y APP 5'UTR-luciferase reporter, luminescence; AID 1285; inhibition, % at 2 µM;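 active = inhibition above a set limit, derived from the sample mean plus 3 SD, cut at about 45% in these data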
IEC-6 cytotox – kills IEC-6 intestinal cells in KLF5 counter-screen | inhibition, % at 5 µM | 290,000 tested, 0.78% active | IEC-6 cytotoxicity, luminescence viability; in the data active = inhibition above about 22%
BaF3 parental – reduces parental Ba/F3 cell viability, JAK2V617F counter-screen | CellTiter-Glo ATP luminescence | inhibition, % at 5.6 µM | 220,000 tested, 1.1% active | AID 1486;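 active = inhibition above a per-campaign cutoff, the mean inhibition of all tested compounds plus 3 SD, cut at about 27% in these data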
aSyn UTR inh – MLPCN primary screen, SNCA 5' untranslated region | alpha-synuclein 5'UTR reporter, inhibitor activity | 300,000 tested, 0.82% active | AID 1813 | inhibition, % (tested at 7.5 µM); in the data active = inhibition above about 60%;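 note: H4 neuroglioblastoma cells stably carrying SNCA 5'UTR luciferase fusion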
Ba/F3 V617F tox – lowers viability of Ba/F3 cells expressing EpoR and JAK2V617F; 220,000 tested, 1.1% active; inhibition, % at 5.6 µM; AID 1446; ATP luminescence;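 active = inhibition above the campaign mean plus 3 SD over all tested compounds, cut at about 24% in these data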;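 note: cytokine-independent growth of Ba/F3 cells driven by EpoR plus mutant JAK2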
KLF5 inhibitor – kruppel-like factor 5 inhibition | DLD-1 KLF5 promoter-luciferase reporter, luminescence | inhibition, % at 5 µM | 290,000 tested, 0.23% active;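 active = inhibition above a per-plate limit of that plate's mean compound inhibition plus 3 SD, cut at about 60% in these data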;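 note: higher means less KLF5 promoter-driven luciferase light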
Hits are given with their value; - = inactive; . = no result given.

SMILES	APP 5UTR inh	IEC-6 cytotox	BaF3 parental	aSyn UTR inh	Ba/F3 V617F tox	KLF5 inhibitor
N#Cc1ccc(C(=O)OCC(=O)Nc2ccc(S(N)(=O)=O)cc2)cc1	.	-	-	-	-	-
O=C(CN1CCN(c2ccccc2Cl)CC1)NC1CCCc2ccccc21 (stereo unspecified)	-	-	-	-	-	-
Cc1ccc(NC(=O)NNC(=O)C2CCN(Cc3ccc(F)cc3Cl)CC2)cc1	-	-	-	-	-	-
COc1ccc(C(=O)Nc2ccc3c(c2)C(=O)N(C)C3=O)cc1OC	.	-	.	-	.	-
C/C(Cl)=C\Cn1c(O)c(N=NC(N)=S)c2cc(Br)ccc21	-	30	-	70	-	-
Nc1ccccc1NC1=CC(=O)CC(c2ccco2)C1 (stereo unspecified)	-	-	-	-	-	-
Clc1ccc(CSc2nnc(-c3ccc4c(c3)OCO4)o2)cc1	-	-	-	-	-	-
CCc1cn([C@H]2C[C@H](O)[C@@H](CO)O2)c(=O)[nH]c1=O	-	-	-	-	-	-
CCCCOCCCNc1ncnc2c1[nH]c1ccccc12	-	-	61.0	-	64.0	-
COc1ccc(N=C2S/C(=C\c3ccc(C)o3)C(=O)N2CC(C)C)cc1	89	-	-	-	-	-
CC(=O)N(Cc1ccc(F)cc1)C1=C(NCc2ccccc2)C(=O)c2ccccc2C1=O	65	-	48	92	-	-
CCOc1cc(/C=N/n2nnnc2N)ccc1OCc1c(C)no[n+]1[O-]	-	-	97	-	-	-
CCn1c2ccccc2c2cc(NC(=O)c3cc(OC)cc(OC)c3)ccc21	95	-	-	101	-	-
COc1ccc(Cl)cc1NC(=O)C(OC)c1ccccc1 (stereo unspecified)	-	-	-	-	-	-
Cc1cccc(C(=O)NNC(=O)c2c(-c3ccccc3Cl)noc2C)c1O	.	-	.	-	.	-
CN1CCN(C(c2ccc(C(F)(F)F)cc2)c2ccc3cccnc3c2O)CC1 (stereo unspecified)	.	-	.	-	.	-
N=c1ccn(Cc2c(Cl)cccc2Cl)cc1	.	-	63	-	75	-
CN1/C(=C\C=[N+](C)c2ccccc2)C(C)(C)c2ccccc21	-	-	65.6	-	75.3	-
CN1CCN(S(=O)(=O)c2cccc(C(=O)Nc3cc(C(F)(F)F)ccc3N3CCCC3)c2)CC1	.	.	.	-	.	.
Cc1ccc(C2CC(C(F)(F)F)n3nc(C(=O)NCc4c(C)nn(C)c4C)c(Cl)c3N2)cc1 (stereo unspecified)	-	-	55	-	44	-
Cc1ccc(NC(=O)CSc2nc3ccccc3c3nc4ccccc4n23)cc1	51.3	-	-	110.3	-	-
CCOC(=O)c1ccc(NC2c3ccccc3C(=O)N2c2cccnc2)cc1 (stereo unspecified)	-	-	27	-	-	-
O=c1[nH]cnc(O)c1C(c1cccc([N+](=O)[O-])c1)c1c(O)nc[nH]c1=O	.	-	-	-	-	-
O=C(Nc1ccc(-c2nc3ccccc3[nH]2)cc1)c1ccc2c(c1)OCO2	-	-	-	-	-	-
CSc1nc(Oc2ccc3ccccc3c2)c2sccc2n1	-	-	-	82	-	-
SMILES	APP 5UTR inh	IEC-6 cytotox	BaF3 parental	aSyn UTR inh	Ba/F3 V617F tox	KLF5 inhibitor
COc1ccccc1C(=O)N(CCC1CCCN1C)c1nc2ccccc2s1 (stereo unspecified)	-	-	-	-	-	-
Cc1ccc(NC(=O)c2c(C(F)(F)F)nn(C)c2SCc2cccc(C(F)(F)F)c2)cc1C	.	-	47.8	-	42.5	-
O=C(CSc1ccc(Cl)cc1)Nc1ccccc1N1CCN(C(=O)c2ccccc2)CC1	-	-	68	-	-	-
CCN(CC(=O)NCc1ccccn1)S(=O)(=O)c1cc(Cl)ccc1Cl	.	.	.	-	.	.
Cc1ccc(NC(=O)c2cc3ccccc3oc2=N)cc1	.	-	.	81.7	.	-
O=C(CSc1ncnc2nc[nH]c12)c1ccccc1	-	-	-	-	-	-
O=C(Nc1nc2ccccc2s1)c1cnccn1	-	-	-	-	-	-
Cc1[nH]c(N=Nc2ccccc2)nc1N=Nc1ccccc1	.	-	-	63	-	-
O=C(Nc1cccc(C(F)(F)F)c1)c1ccc2nc(-c3ccco3)c(-c3ccco3)nc2c1	-	-	49.1	-	-	-
CC(=O)c1c(C)[nH]c(C(=O)COc2cc(C)ccc2C(C)C)c1C	-	-	40.0	-	45.4	-
O=C(Nc1nc(-c2ccccn2)cs1)c1cc(Cl)ccc1[N+](=O)[O-]	76	83	61	116	72	64
Cc1nonc1NC(=O)CSc1nc2ccccc2o1	.	-	.	-	.	-
O=C(O)c1ccc(Cl)c(S(=O)(=O)NCC2CCCO2)c1 (stereo unspecified)	57	-	-	-	-	-
CC(=O)OC(COC1C[C@@H]2CC[C@@]1(C)C2(C)C)C[N+]1(C)CCCCC1 (stereo partly specified)	.	-	39	-	-	-
COc1ccc(OC)c2sc(N(CCCN(C)C)C(=O)CCS(=O)(=O)c3ccccc3)nc12	.	.	.	-	.	.
O=C(NCC(O)c1ccc2ccccc2c1)c1c(F)cccc1F (stereo unspecified)	.	-	.	-	.	-
COc1ccc(C2/C=C\CN(C(=O)Nc3ccc(C(F)(F)F)cc3)CC(=O)N2Cc2ccc(F)cc2)cc1 (stereo unspecified)	.	.	.	71	.	.
COc1cc(OC)cc(C(=O)N/N=C\c2ccoc2)c1	.	-	.	-	.	-
COc1cc2c(cc1OC)C(c1ccc3c(c1)OCO3)C1=C(CC(C)(C)CC1=O)N2 (stereo unspecified)	-	-	-	-	-	-
O=c1c2ccccc2nc2n1C(CSc1ccccc1)CS2 (stereo unspecified)	-	-	-	-	-	-
CN(C)CC1CCCCC1OC(=O)c1ccc(S(=O)(=O)N(C)c2ccccc2)cc1 (stereo unspecified)	.	-	.	-	.	-
CCOc1nc2ccccc2cc1C=O	57	-	-	-	-	-
COc1cc(/C=C(\C#N)c2ccccn2)cc(OC)c1O	.	-	-	-	-	-
COc1c(Cl)cc(Cl)cc1/C=N/n1cnnc1	54.9	-	-	-	-	-
Cc1[nH][nH]c(=O)c1C(c1c(C)[nH][nH]c1=O)c1cn(Cc2ccc(Cl)c(Cl)c2)c2ccccc12	81	-	-	90	-	-
SMILES	APP 5UTR inh	IEC-6 cytotox	BaF3 parental	aSyn UTR inh	Ba/F3 V617F tox	KLF5 inhibitor
O=C(C[n+]1cc(-c2ccccc2)n2c1CCC2)c1cccs1	-	-	39.0	-	25.6	-
COc1ccc(C(=O)N/C(=C\c2ccco2)C(=O)OCc2ccco2)cc1	.	-	-	-	-	-
CNCC(O)Cn1c2c(c3ccccc31)CCCC2 (stereo unspecified)	-	-	-	-	-	-
O=C1C(Nc2cccc(O)c2)=C(N2CCCCC2)C(=O)c2ccccc21	-	-	99.1	-	86.6	-
CC[C@@H](C)[C@H](CNC)NC[C@@H](Cc1cccc2ccccc12)NCCc1cccc(C(F)(F)F)c1	.	-	.	125	.	-
Cc1ccc(-c2nc3cc(N)ccc3o2)c(C)c1	-	-	-	-	-	-
CCCOC(=O)c1cc(=O)[nH]c2ccccc12	-	-	97	-	-	-
CN1CCN(CC#Cc2ccccc2)CC1CCO (stereo unspecified)	.	-	.	-	.	-
CC1=CC(C)(C)Nc2ccc(OC(=O)c3cccnc3)cc21	-	-	90	-	41	-
CC(C)CCNC(=O)CN(Cc1ccco1)C(=O)CCC(=O)Nc1nccs1	.	-	.	-	.	-
COc1ccc2c(c1)[N+](C)(C)C(C)(C)C=C2C	-	-	46.7	-	26.1	-
